Drawing on article PMC7819943, “Rice protein-binding microarrays: a tool to detect cis-acting elements near promoter regions in rice”, this text covers binding signal for 46 sequences.

In all, about 35,000 sequences were measured (“fluorescence intensity (a.u.)”: median about 10,000, highest 2% from about 52,000 on). The entries come from a sample that favours the highest values as a whole.

For this experiment, the target named is T1, OsWOX13 (Oryza sativa, UniProt Q5QMM3 1-267).
T1 sequence: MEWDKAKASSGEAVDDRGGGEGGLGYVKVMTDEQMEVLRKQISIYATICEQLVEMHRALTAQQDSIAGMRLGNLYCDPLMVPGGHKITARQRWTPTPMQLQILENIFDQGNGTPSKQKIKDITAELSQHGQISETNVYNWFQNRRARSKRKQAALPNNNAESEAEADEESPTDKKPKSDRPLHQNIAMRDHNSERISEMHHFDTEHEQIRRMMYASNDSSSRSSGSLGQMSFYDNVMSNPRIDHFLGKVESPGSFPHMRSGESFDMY
Description: protein-binding microarray (RPBM); PBS, 2% BSA, 51.3 ng/ul salmon testes DNA, 50 uM zinc acetate, 200 nM TF, 25 C, 1 h; high values mean tight binding. The following applies: protein: recombinant; tags: N-terminal polyhistidine and DsRed monomer fusion (pET32a); label: CyDye5-dUTP incorporated in the synthesized complementary strand; 3' TTTTT single-stranded linker to array surface; dsDNA, one strand shown. A digest of the protocol: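 For the binding signal, per-feature fluorescence intensity was read in arbitrary units on an Axon 4000B scanner. Before scanning, a 2% BSA-blocked custom Agilent array made double-stranded with Cy5-dUTP was washed after 1 h at 25 °C with 200 nM protein and 50 µM zinc acetate. The proteins were Ni–NTA-purified transcription factors with N-terminal polyhistidine and DsRed fusions, expressed in E. coli BL21-CodonPlus.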
For “CGTCCGTCATTGATTATGCCAGATCATAGCTGTACGTCGTCGGAGTCACCTAGTGCAG”, the binding signal is 21300 fluorescence intensity (a.u.).
To “ATTTAATTAATATGTTAATGAGCTAATCCGTTTTCGGGACCGGAGTCACCTAGTGCAG” belongs 52300 fluorescence intensity (a.u.); to “TTCTCTAGCCCTAAATATGCCGAAGAATATTCCATGTCTCCGGAGTCACCTAGTGCAG”, 64900 fluorescence intensity (a.u.).
To “GAAATTATTTGAAATTTTGACTGATTTTGAATGAATTTGACGGAGTCACCTAGTGCAG” belongs 15200 fluorescence intensity (a.u.); to “GCTGATGACTTTTCTCCCGGTTTCATATTTTCTTTTAGAACGGAGTCACCTAGTGCAG”, 8420 fluorescence intensity (a.u.); to “TGTTAGATGATAAAACATGATTAATATTTTATGCGTGACTCGGAGTCACCTAGTGCAG”, 8120 fluorescence intensity (a.u.).
Consider “TTTAATTACTAATCAATTTCATACATTCATATAGTTTATTCGGAGTCACCTAGTGCAG”, for which the binding signal was 55600 fluorescence intensity (a.u.).
Consider “AGAGTTCTGATTGAATTTGAACAGAAGCGGTGCTTTTGGACGGAGTCACCTAGTGCAG”, for which the binding signal was 38800 fluorescence intensity (a.u.).
For the sequence “GTATGGATCACCTGATTAATTGGGCCGTCGTTCCATTCCCCGGAGTCACCTAGTGCAG”, the binding signal was 9310 fluorescence intensity (a.u.).
As for “CCGGATTTCAGTTATTTCCTAATTGCATTTCTATATGGACCGGAGTCACCTAGTGCAG”, the binding signal was 9320 fluorescence intensity (a.u.).
In the case of “ACCAATATATATATACTAATTAAATTTGTGGAACTTGGATCGGAGTCACCTAGTGCAG”, the binding signal was 4420 fluorescence intensity (a.u.).
For “AGTTTTCAAAATTTGACTTTAAAATTTAAATCTTAAATCACGGAGTCACCTAGTGCAG”, the binding signal was 3970 fluorescence intensity (a.u.).
For “ATGATGATTGTTAGTGGATGATGATGTGTCATCTTGTTAACGGAGTCACCTAGTGCAG”, the binding signal was 38400 fluorescence intensity (a.u.).
Then “ATAATTTGATCAAATTACATGTGATTTTGTGAAATTTACACGGAGTCACCTAGTGCAG”, with 39700 fluorescence intensity (a.u.); and “CGGTAGTGATTGATTCGGATGATTTCACCAGTAGGATTGGCGGAGTCACCTAGTGCAG”, with 65300 fluorescence intensity (a.u.); and “CATAATTAAAATACTTAAAATATGTGCTCGTAATTATTTACGGAGTCACCTAGTGCAG”, with 6000 fluorescence intensity (a.u.).
With “CACATTCAGTTCTAGATTAATTTATTTTGGATGAATGTATCGGAGTCACCTAGTGCAG”, the binding signal is 6060 fluorescence intensity (a.u.).
As for “ACGTAATTATAATTTATTTTATTATGAGTTGTTTTATCACCGGAGTCACCTAGTGCAG”, the binding signal was 37000 fluorescence intensity (a.u.).
Turning to “CATGATTAGCCATAAGTGCTACAGTAACCCACATGTGCTACGGAGTCACCTAGTGCAG”, the binding signal was 34300 fluorescence intensity (a.u.).
To “CCCTTAATTAATTAAAACCGGTCACAGTATGTCCTTTAATCGGAGTCACCTAGTGCAG” belongs 41300 fluorescence intensity (a.u.).
With “TGGGGTATCTAGTCAATCATACAATATTTTGTTTTGCTAACGGAGTCACCTAGTGCAG”, the binding signal was 7400 fluorescence intensity (a.u.).
Turning to “GGTTTGATTGGTTGGAAACAGAGGGGTTCTACTGCTGCGACGGAGTCACCTAGTGCAG”, the binding signal was 55700 fluorescence intensity (a.u.).
In the case of “CTTTAGTCTCTGACACTAATTTAGAGTATTAAATATAGACCGGAGTCACCTAGTGCAG”, the binding signal was 3810 fluorescence intensity (a.u.).
Take “CAAGATTTTAATAAATGCATAATTTTATGAATCGCATAGACGGAGTCACCTAGTGCAG”: the binding signal was 7290 fluorescence intensity (a.u.).
For the sequence “CTAGATTGATCGAAATCCGTCAAGTTCATGAACCGTTAAGCGGAGTCACCTAGTGCAG”, the binding signal was 54400 fluorescence intensity (a.u.).
Regarding “ATACATTGATTAATCAGCCAGCCAGCCAGCCAGCCACTGACGGAGTCACCTAGTGCAG”, the binding signal was 28700 fluorescence intensity (a.u.).
With “CATTATTTCACTTGATTAAATTGCTTTAACTTTTATTTAGCGGAGTCACCTAGTGCAG”, the binding signal is 15900 fluorescence intensity (a.u.).
On to “TGTCAGATTGGATGGATTGTGCTACTGTACATGCATAGTGCGGAGTCACCTAGTGCAG”, for which the binding signal is 37000 fluorescence intensity (a.u.).
In the case of “TTAATTAATTGATCACTTCCAAATCATGTAGCAGTACTGTCGGAGTCACCTAGTGCAG”, the binding signal is 65400 fluorescence intensity (a.u.).
With “CACTTAACTTAATTAGTTAATTATTGCTCTATTTTCTCTGCGGAGTCACCTAGTGCAG”, the binding signal was 60500 fluorescence intensity (a.u.).
Regarding “ATGATTAATTATTATTTTAGTGATATGCGATATACTCGTGCGGAGTCACCTAGTGCAG”, the binding signal was 65000 fluorescence intensity (a.u.).
As to “TTTAATTGAACTTGAGTGGTCCAGGTATTAAATGTGGGTCCGGAGTCACCTAGTGCAG”, the binding signal is 52200 fluorescence intensity (a.u.).
For “GATAAGTAAATTAATTGGAAGAAAGAAATCAGTGGGGAGGCGGAGTCACCTAGTGCAG”, the binding signal was 13500 fluorescence intensity (a.u.).
On to “ATATGATTAATATTTTATGCGATTAATATTTTATGCGTGACGGAGTCACCTAGTGCAG”, for which the binding signal was 41400 fluorescence intensity (a.u.).
With “TGGCTGCTGATTGCAACAGTGGTACTGACATTAGCAGCAGCGGAGTCACCTAGTGCAG”, the binding signal was 16300 fluorescence intensity (a.u.).
In the case of “CACATTGACCAAAATTTAATGTTTGTTTCCTACTAGTGTGCGGAGTCACCTAGTGCAG”, the binding signal is 4440 fluorescence intensity (a.u.).
Turning to “TAAATTGCGCAAAATTTATTCACGTAGATTAAGAGTCCATCGGAGTCACCTAGTGCAG”, the binding signal was 10700 fluorescence intensity (a.u.).
With “GTTAATTTTGTTTAATTAATGGTGGAAGCAGCCATCATCACGGAGTCACCTAGTGCAG”, the binding signal is 38200 fluorescence intensity (a.u.).
“AAATTGACAAGATAGATCAATATATAATATATCACTACACCGGAGTCACCTAGTGCAG”: the binding signal was 10200 fluorescence intensity (a.u.).
Turning to “GATAGATAGATAGATACATACACACAAACATAAGTAGCTACGGAGTCACCTAGTGCAG”, the binding signal is 19100 fluorescence intensity (a.u.).
“GCAGCCTAGATTGACAATAGATGAATTGGAGCTAGTAGTGCGGAGTCACCTAGTGCAG”: the binding signal was 35400 fluorescence intensity (a.u.).
Take “CAGATGATTAGTAATGTTAATTATGAATAAACTTGCACGCCGGAGTCACCTAGTGCAG”: the binding signal was 51800 fluorescence intensity (a.u.).
For the sequence “TCAGCTTATTGACTTATATGATTTATAAGCCAATGGATTTCGGAGTCACCTAGTGCAG”, the binding signal is 11100 fluorescence intensity (a.u.).
For “GTTAATTTTGTGAAATATGTTTGCTGGTTAGTGAATTGTACGGAGTCACCTAGTGCAG”, the binding signal is 12400 fluorescence intensity (a.u.).
Then “ATGATTTGTTGTTGAGTTCGGTTTGAAATCAATATAAGTACGGAGTCACCTAGTGCAG”, with 14700 fluorescence intensity (a.u.).
Regarding “CTTAATTAATTAATAGCAGCAGCAATGCCACTGTGGCCATCGGAGTCACCTAGTGCAG”, the binding signal was 53500 fluorescence intensity (a.u.).
